The values below come from the supplement of paper PMC6555819.

One assay deals with RXRa DBDmut IVT, anti-RXR (DBD mutation: RXRa K156A/R161A, NR concentration 90 nM). Briefly: PBM binding z-score (relative to random genomic background probes); higher = stronger binding; sequences stand for … in GC…GCGATTGACAGCGTAGAATGAAGG
In a few lines:
(§1)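 The probes on custom Agilent 4×180K protein-binding microarrays were double-stranded, with 34-nt variable regions bearing direct-repeat seeds, single-nucleotide variants, half-site ablations and random human genomic background sequences. Incubation lasted 1 h with ligand-free nuclear receptor dimers in PBS pH 7.4, 2% milk, 0.02% Triton X-100, 1 mM DTT, 0.2 mg/mL BSA and 0.4 mg/ml salmon testes DNA. Antibodies against each partner (one per run) detected bound dimers, and fluorescence scans were regression-normalized. Binding z-scores take the random background probes as reference.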
On to CCTGCTAGGGCAATGGTCAGCTAAAGCAGCTCGC, for which the PBM binding z-score was -0.414.

With ATCGAAAGGTCGTGAGGTGAGTCTACAGAAAGGC, the PBM binding z-score turned out to be 1.06.

CCTAGCACGCCAGGGTCACTCAAGCATTTCGCTT: the PBM binding z-score was found to be 0.65.

For TCATATAAGTAAAAGGTGAAAGTCGGTGTGGTAA, the PBM binding z-score worked out at 1.85.

Regarding AGTCAAAGTTCATCTAGGCAACGTAAGATATGCT, the PBM binding z-score was 4.78.

In turn, ACTATTAGTTGACTTAGGGCAACCCATACGACGC came in with a PBM binding z-score of 0.729.

For the sequence CCTCGGTGGACAACAGGAGGTCAGAGCTGCCAGA, the PBM binding z-score is -0.87.

CGAACTAGGTCAGGGACAGTGAATCTCCGCACGC had a PBM binding z-score of 0.647.

TCGAGTAGGTTAGACGGGGCATTCAGCCAACATA returned a PBM binding z-score of 0.0493.

As for CCTTACGGGTCACCGACAGGTTATAGCATTTGGA, the PBM binding z-score was 1.12.

Regarding GCTGCTAGGTCAACTGATGTTCAGCTAAAGCTCG, the PBM binding z-score was determined as 1.81.

Regarding TCTTATAGGTAAAAGGTGAAAGTCGGTGTGGTAA, the PBM binding z-score is 1.69.

As for ACTAGCAGGCCAAGTCTGGGTCACTCAAACAAAG, the PBM binding z-score is -0.171.

Consider ATCTCTAGGAAAAGATAGTTCAGTGAATGCAAAT, for which the PBM binding z-score was 0.143.

On to ACTAGCAGGCCAAGTTTGGGTCACTCAGACAAAG, for which the PBM binding z-score was found to be 0.0571.

For AACTCTAGGTAAAGATAGTTCAGTGAATGCAAAT, the PBM binding z-score was determined as 0.162.

The sequence GCTAGCAGGCCATTTGGTTCACTCAATGACGGGC registered a PBM binding z-score of 0.552.

In the case of ATCGAAAGGCCGACGAGGTGAGTATACACCGTTT, the PBM binding z-score is -0.604.

TCTGTTAGTTGAAGGGCAACCGACGAGTCCGTTT gave a PBM binding z-score of 1.1.

In turn, CCTACTGGGCCACGAAACGTCATTGATTCAGTGA displayed a PBM binding z-score of -0.404.

Regarding TCGAGTAGGTTAGGGGCATGCAGAATGGCGTCGA, the PBM binding z-score stood at 0.22.

In turn, CCTACTGGGCCAAAGCTCATTGATTCCAATGCTC showed a PBM binding z-score of -0.0907.

Sequence TCTTGTAGAGCAACAGGAGGTTAAGAAAGATCGA displayed a PBM binding z-score of 0.0247.

TCTTGTAGATCAAGCAGGTTAAGGAAGCCTGAGT came in with a PBM binding z-score of 0.415.

In turn, CCTAGCAGGCCAATCTGGGTCACTAAAGGCTTGA showed a PBM binding z-score of 0.23.

The sequence CCTTACGGGTCACTCCAGATTATAGCATCGGAGT yielded a PBM binding z-score of 1.28.

Regarding CGTCCAAGGTCAAGGTCAGTTAAAGAGACTCGAA, the PBM binding z-score is 3.68.

For CCTGCTGGGCCAAGGTCATTGATCAGTCAAAGCA, the PBM binding z-score worked out at 1.26.

TCGAGTAGGTTACCAATGGGGCAGTCAGCTTTCT came in with a PBM binding z-score of 0.0356.

On to AGTCTAAGTTCACTAGGTAACGTAAGATTCAGCT, for which the PBM binding z-score was found to be 4.47.

CAAACTAGGTGACGAAAGGTCAAAGTCGAATGAC yielded a PBM binding z-score of 1.41.

As for CCTTGTTGGTCAGGAGGTCACACACCGGATATGA, the PBM binding z-score turned out to be 0.608.

Take ATCTCTAGGTAACAAGTCCAGTGAAAGAGAGGAC: the PBM binding z-score worked out at 0.0341.

For the sequence GCTAGTTGGTCAGTAAAAGGTCACACATCGGTCG, the PBM binding z-score amounted to 0.844.

In turn, GGAACGAGGGCGTTCGAGTTGATAGCATGGCGAT had a PBM binding z-score of 2.26.

CTACCAAGGTGAACAACGTCGTTGATTACTATTC yielded a PBM binding z-score of 0.685.

CGAACTAGGTCAGAACAGGACAGTGGAGGATGAT returned a PBM binding z-score of 0.671.

GCTGCTAGGTCTACTGATGGTCAGCTAAAGCTCG: the PBM binding z-score was found to be 0.147.

CAAACTAGGTCATGGTCAAAGTCGGTTTGTGCCA: the PBM binding z-score was 1.45.

As to ATCGAAAGGCCGTGAGGTGAGTATACAGAAAGGC, the PBM binding z-score is -0.765.

In another assay the test system is RXRa homodimer (NR concentration 180 nM). Described as above. In a few lines: as §1
CCTGCTAGGGCAATGGTCAGCTAAAGCAGCTCGC gave a PBM binding z-score of -0.159.

ATCGAAAGGTCGTGAGGTGAGTCTACAGAAAGGC came in with a PBM binding z-score of 5.19.

In the case of CCTAGCACGCCAGGGTCACTCAAGCATTTCGCTT, the PBM binding z-score amounted to 3.14.

Sequence TCATATAAGTAAAAGGTGAAAGTCGGTGTGGTAA had a PBM binding z-score of 2.11.

For the sequence AGTCAAAGTTCATCTAGGCAACGTAAGATATGCT, the PBM binding z-score was 4.97.

For ACTATTAGTTGACTTAGGGCAACCCATACGACGC, the PBM binding z-score was 0.631.

With CCTCGGTGGACAACAGGAGGTCAGAGCTGCCAGA, the PBM binding z-score worked out at 1.64.

CGAACTAGGTCAGGGACAGTGAATCTCCGCACGC showed a PBM binding z-score of 1.47.

Take TCGAGTAGGTTAGACGGGGCATTCAGCCAACATA: the PBM binding z-score came out at 0.305.

Take CCTTACGGGTCACCGACAGGTTATAGCATTTGGA: the PBM binding z-score is 6.11.

GCTGCTAGGTCAACTGATGTTCAGCTAAAGCTCG displayed a PBM binding z-score of 2.95.

Consider TCTTATAGGTAAAAGGTGAAAGTCGGTGTGGTAA, for which the PBM binding z-score was 3.2.

ACTAGCAGGCCAAGTCTGGGTCACTCAAACAAAG registered a PBM binding z-score of 0.902.

ATCTCTAGGAAAAGATAGTTCAGTGAATGCAAAT yielded a PBM binding z-score of 0.0291.

Sequence ACTAGCAGGCCAAGTTTGGGTCACTCAGACAAAG came in with a PBM binding z-score of 0.7.

Sequence AACTCTAGGTAAAGATAGTTCAGTGAATGCAAAT came in with a PBM binding z-score of 0.119.

With GCTAGCAGGCCATTTGGTTCACTCAATGACGGGC, the PBM binding z-score was -0.107.

The sequence ATCGAAAGGCCGACGAGGTGAGTATACACCGTTT displayed a PBM binding z-score of 0.344.

Take TCTGTTAGTTGAAGGGCAACCGACGAGTCCGTTT: the PBM binding z-score was 0.588.

CCTACTGGGCCACGAAACGTCATTGATTCAGTGA had a PBM binding z-score of -0.385.

Consider TCGAGTAGGTTAGGGGCATGCAGAATGGCGTCGA, for which the PBM binding z-score amounted to 0.663.

With CCTACTGGGCCAAAGCTCATTGATTCCAATGCTC, the PBM binding z-score is -0.521.

Take TCTTGTAGAGCAACAGGAGGTTAAGAAAGATCGA: the PBM binding z-score was 0.479.

Turning to TCTTGTAGATCAAGCAGGTTAAGGAAGCCTGAGT, the PBM binding z-score was determined as 0.299.

CCTAGCAGGCCAATCTGGGTCACTAAAGGCTTGA: the PBM binding z-score was 0.402.

Sequence CCTTACGGGTCACTCCAGATTATAGCATCGGAGT displayed a PBM binding z-score of 3.98.

As for CGTCCAAGGTCAAGGTCAGTTAAAGAGACTCGAA, the PBM binding z-score turned out to be 6.66.

The sequence CCTGCTGGGCCAAGGTCATTGATCAGTCAAAGCA yielded a PBM binding z-score of 3.54.

TCGAGTAGGTTACCAATGGGGCAGTCAGCTTTCT yielded a PBM binding z-score of 0.404.

As for AGTCTAAGTTCACTAGGTAACGTAAGATTCAGCT, the PBM binding z-score worked out at 2.31.

On to CAAACTAGGTGACGAAAGGTCAAAGTCGAATGAC, for which the PBM binding z-score was 7.46.

With CCTTGTTGGTCAGGAGGTCACACACCGGATATGA, the PBM binding z-score was found to be 4.89.

ATCTCTAGGTAACAAGTCCAGTGAAAGAGAGGAC yielded a PBM binding z-score of 0.552.

In turn, GCTAGTTGGTCAGTAAAAGGTCACACATCGGTCG displayed a PBM binding z-score of 5.27.

Sequence GGAACGAGGGCGTTCGAGTTGATAGCATGGCGAT came in with a PBM binding z-score of -0.0265.

On to CTACCAAGGTGAACAACGTCGTTGATTACTATTC, for which the PBM binding z-score turned out to be 0.887.

Turning to CGAACTAGGTCAGAACAGGACAGTGGAGGATGAT, the PBM binding z-score was 1.4.

GCTGCTAGGTCTACTGATGGTCAGCTAAAGCTCG: the PBM binding z-score is -0.738.

In the case of CAAACTAGGTCATGGTCAAAGTCGGTTTGTGCCA, the PBM binding z-score is 3.08.

In turn, ATCGAAAGGCCGTGAGGTGAGTATACAGAAAGGC returned a PBM binding z-score of 0.904.
